HT1080-NT tox – qHTS for induction of synthetic lethality in tumor cells producing 2HG: qHTS for the HT-1080-NT fibrosarcoma cell line; HT-1080-NT fibrosarcoma viability, CellTiter-Glo ATP luminescence, 48 h; Potency, µM (highest dose often 46.1 µM), actives largely listed as cytotoxic; 360,000 tested, 1.6% active; AID 686970, 2013;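 also: NT is the 2HG producing partner of a matched IDH1 knockdown line; nearly all actives have a fitted effect of over 55% in size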
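HT-1080-NT fibrosarcoma cells (2HG-overproducing), 750 cells/well in RPMI with 5% FBS, dosed after 2 h and incubated 48 h at 37C. CellTiter-Glo luminescence normalized to DMSO and no-cell wells; concentration-response curves fitted and classed.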
DT40 TDP1 no CPT – qHTS for Inhibitors of human tyrosyl-DNA phosphodiesterase 1 (TDP1): qHTS in cells in absence of CPT. DT40 Tdp1-/- hTDP1 cells, no CPT, ATP luminescence, 48 h. Potency, µM (highest dose often 46.2 µM), hits mostly inhibitors. 420,000 tested, 15% active; also: nearly all actives have a fitted effect of over 55% in size
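Growth kinetics read by CellTiter-Glo luminescence after ≥48 hr at 37 °C. Cells: DT40 Tdp1-/- stably carrying human TDP1, 400 per well, compound exposure in the absence of CPT (DMSO vehicle).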
KB-3-1 cytotox – qHTS assay for MDR1-selective chemotherapeutics: Primary screen using the parental adenocarcinoma cell KB-3-1 | 400,000 tested, 1.4% active | Potency, µM (top dose mostly 46.1 µM), usual class: cytotoxic | KB-3-1 viability, CellTiter-Glo ATP luminescence, 72 h | AID 1347075, 2019; also: nearly all actives have a fitted effect of over 60% in size
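Luminescent ATP read-out (CellTiter-Glo) measures survival of drug-naive KB-3-1 cells after 72 h compound exposure at 37 °C. Titration series was screened from lowest to highest concentration, with DMSO vehicle plates as background controls.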
DT40 TDP1 CPT – qHTS for Inhibitors of human tyrosyl-DNA phosphodiesterase 1 (TDP1): qHTS in cells in presence of CPT | chicken DT40 Tdp1-/-;hTDP1 cells + 20 nM CPT, ATP luminescence, 48 h | Potency, µM (series often up to 46.2 µM), hits mostly inhibitors | 420,000 tested, 12% active | AID 686979, 2013; also: nearly all actives have a fitted effect of over 55% in size
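Cell growth measured by CellTiter-Glo luminescence after a minimum 48 h, 37 C compound exposure with 20 nM CPT in Tdp1-knockout DT40 cells stably expressing hTDP1, seeded 400/well; qHTS titration format.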
HT1080 IDH1KD tx – qHTS for induction of synthetic lethality in tumor cells producing 2HG: qHTS for the HT-1080-IDH1KD cell line | Potency, µM (series often up to 46.1 µM), usual class: cytotoxic | HT-1080 IDH1 knockdown viability, ATP luminescence, 48 h | AID 686971, 2013 | 360,000 tested, 2% active
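CellTiter-Glo luminescence after 48 h compound exposure at 37 degrees C of IDH1-knockdown HT-1080 cells in 5% FBS RPMI. %Activity scaled between DMSO wells and cell-free media wells, with curves fitted and assigned curve classes.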
KB-V1 cytotox – qHTS assay for MDR1-selective chemotherapeutics: Primary screen using the drug-selected MDR subline cells KB-V1; KB-V1 MDR cells viability, CellTiter-Glo, 72 h; Potency, µM (doses to about 46.1 µM), most hits filed as cytotoxic; 400,000 tested, 3.4% active; also: nearly all actives have a fitted effect of over 60% in size
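In this primary screen, KB-V1 cells overexpressing P-gp are incubated with library compounds (lowest to highest concentration) for 72 h at 37 degrees C before a luminescent ATP viability read.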
A number is an active result. An excerpt weighted towards active compounds, which were near 19% of everything screened. Calls follow the shape of the dose curve; as a rule, active = well fitted curve in the direction sought with a large enough effect; inconclusive = small, poorly fitted or top-dose-only effect, or another doubt; inactive = no such curve, though single readings can be large; an effect the other way counts as inactive or inconclusive.

Screening Cc1ccc(CN2C(=O)c3ccccc3Sc3ccc(C(=O)NCCN4CCOCC4)cc32)cc1 returned HT1080-NT tox 12µM, DT40 TDP1 no CPT inconclusive, KB-3-1 cytotox inconclusive, DT40 TDP1 CPT inconclusive, HT1080 IDH1KD tx 9.2µM and KB-V1 cytotox inconclusive.
`COc1ccccc1NC(=O)CN1CCN(CC(=O)Nc2ccc(F)c(F)c2)CC1` gave DT40 TDP1 no CPT inconclusive, KB-3-1 cytotox inactive, DT40 TDP1 CPT inconclusive and KB-V1 cytotox inactive.
Screening CCn1c(/C=C/c2ccccc2F)nc2ccccc2c1=O returned HT1080-NT tox inactive, DT40 TDP1 no CPT inconclusive, KB-3-1 cytotox inconclusive, DT40 TDP1 CPT inconclusive, HT1080 IDH1KD tx inactive and KB-V1 cytotox inconclusive.
Screening O=C(O)CSc1cccc[n+]1[O-] returned HT1080-NT tox inactive, DT40 TDP1 no CPT inconclusive, KB-3-1 cytotox inactive, DT40 TDP1 CPT inactive, HT1080 IDH1KD tx inactive and KB-V1 cytotox inactive.
`CCOc1ccc(-c2nnn(CC(=O)NCc3ccccc3)n2)cc1` gave HT1080-NT tox inactive, DT40 TDP1 no CPT inconclusive, KB-3-1 cytotox 6.51µM, DT40 TDP1 CPT inconclusive, HT1080 IDH1KD tx inactive and KB-V1 cytotox inconclusive.
`NC(=O)c1cccc(-c2ccnc3c2CC(C(=O)NCCc2ccccc2)O3)c1` (configuration not stated) gave HT1080-NT tox inconclusive, DT40 TDP1 no CPT 23µM, KB-3-1 cytotox inconclusive, DT40 TDP1 CPT 15µM, HT1080 IDH1KD tx 7.3µM and KB-V1 cytotox inactive.
`Cc1ccc(Oc2ccccc2/C=C2\SC(=O)N(C)C2=O)cc1` gave HT1080-NT tox inactive, DT40 TDP1 no CPT inconclusive, KB-3-1 cytotox inactive, DT40 TDP1 CPT inactive, HT1080 IDH1KD tx inactive and KB-V1 cytotox 16µM.
Cc1ccc(-n2nc3c(=O)n(CCCC(=O)NCCN4CCN(C)CC4)nc(C)c3c2C)cc1 was read as HT1080-NT tox inactive, DT40 TDP1 no CPT inactive, KB-3-1 cytotox inactive, DT40 TDP1 CPT inactive, HT1080 IDH1KD tx inactive and KB-V1 cytotox inactive.
O=c1[nH]c(=O)n([C@H]2C[C@H](O)[C@@H](CO)O2)cc1F was read as HT1080-NT tox 0.46µM, DT40 TDP1 no CPT 0.037µM, KB-3-1 cytotox inconclusive, DT40 TDP1 CPT 3.3µM, HT1080 IDH1KD tx 0.73µM and KB-V1 cytotox inconclusive.
Screening COc1ccc(-c2cc(C(=O)Nc3cc(C)nn3-c3ccccc3)no2)cc1 returned HT1080-NT tox inactive, DT40 TDP1 no CPT inactive, KB-3-1 cytotox inactive, DT40 TDP1 CPT inactive, HT1080 IDH1KD tx inactive and KB-V1 cytotox inactive.
COc1ccc(C(=O)NNC2=C(C(=O)C(F)(F)F)CCC2)cc1 was read as HT1080-NT tox inactive, DT40 TDP1 no CPT 1.3µM, KB-3-1 cytotox inconclusive, DT40 TDP1 CPT 0.73µM, HT1080 IDH1KD tx inconclusive and KB-V1 cytotox inconclusive.
For CC1Cc2cc(S(=O)(=O)N3CCC(C(=O)N4CCCCC4)CC3)ccc2N1C(=O)C1CC1 (configuration not stated) the results were HT1080-NT tox inactive, DT40 TDP1 no CPT inactive, KB-3-1 cytotox inactive, DT40 TDP1 CPT inconclusive, HT1080 IDH1KD tx inactive and KB-V1 cytotox inactive.
Cc1ccc(NC(=O)c2cccnc2)c([N+](=O)[O-])c1 was read as HT1080-NT tox inactive, DT40 TDP1 no CPT 18.4µM, KB-3-1 cytotox inconclusive, DT40 TDP1 CPT 18.4µM, HT1080 IDH1KD tx inactive and KB-V1 cytotox inconclusive.
Screening CC(NC(=O)C1CCCN1S(=O)(=O)c1cccc2nsnc12)c1ccccc1 (configuration not stated) returned HT1080-NT tox inactive, DT40 TDP1 no CPT inactive, KB-3-1 cytotox inactive, DT40 TDP1 CPT inactive, HT1080 IDH1KD tx inactive and KB-V1 cytotox inconclusive.
For CCOC(=O)c1sc(NC(C)=O)cc1C the results were HT1080-NT tox inactive, DT40 TDP1 no CPT inactive, KB-3-1 cytotox inactive, DT40 TDP1 CPT inactive, HT1080 IDH1KD tx inactive and KB-V1 cytotox inactive.
Screening CC(C)(C)c1ccc(-n2ncc3c2CCCC3NC(=O)c2csnn2)cc1 (configuration not stated) returned HT1080-NT tox inactive, DT40 TDP1 no CPT 12µM, DT40 TDP1 CPT inconclusive and HT1080 IDH1KD tx inactive.
CCOc1cc(/C=N\NC(=O)c2ccc(C)nc2)ccc1OC(=O)c1ccc(F)cc1 was read as HT1080-NT tox inactive, DT40 TDP1 no CPT inconclusive, KB-3-1 cytotox inactive, DT40 TDP1 CPT inactive, HT1080 IDH1KD tx inactive and KB-V1 cytotox inactive.
COc1ccccc1COCC(O)CN(Cc1ccco1)Cc1ccccc1O (configuration not stated) was read as HT1080-NT tox inactive, DT40 TDP1 no CPT inconclusive, KB-3-1 cytotox inactive, DT40 TDP1 CPT inconclusive, HT1080 IDH1KD tx inactive and KB-V1 cytotox 7.31µM.
O=C(Cc1ccccc1[N+](=O)[O-])NC1CC1 was read as HT1080-NT tox inactive, DT40 TDP1 no CPT inactive, KB-3-1 cytotox inactive, DT40 TDP1 CPT inactive, HT1080 IDH1KD tx inactive and KB-V1 cytotox inactive.
Screening Cc1noc(C)c1S(=O)(=O)N1CCN(c2ccc(Cl)cc2)CC1 returned HT1080-NT tox inactive, DT40 TDP1 no CPT inactive, KB-3-1 cytotox inactive, DT40 TDP1 CPT inconclusive, HT1080 IDH1KD tx inactive and KB-V1 cytotox inactive.
`COc1nnc(-c2ccc(N3CCOCC3)c(NC(=O)c3ccco3)c2)c2ccccc12` gave HT1080-NT tox inactive, DT40 TDP1 no CPT 26µM, KB-3-1 cytotox inactive, DT40 TDP1 CPT inconclusive, HT1080 IDH1KD tx inactive and KB-V1 cytotox inactive.
CN(Cc1ccccc1)C(=O)CCC1CCN(C(=O)CCC(F)(F)F)CC1 was read as HT1080-NT tox inactive, DT40 TDP1 no CPT inconclusive, KB-3-1 cytotox inconclusive, DT40 TDP1 CPT inconclusive, HT1080 IDH1KD tx inactive and KB-V1 cytotox inactive.
For C=CCn1cc(CN2CCC(C(=O)Nc3cccc(-c4cccc(Cl)c4)c3)CC2)c(C)n1 the results were HT1080-NT tox inconclusive, DT40 TDP1 no CPT 16.4µM, KB-3-1 cytotox inactive, DT40 TDP1 CPT 16.4µM, HT1080 IDH1KD tx inconclusive and KB-V1 cytotox inactive.
C=CC1=CCN(S(=O)C(C)(C)C)[C@@H]1CCO (some centres not stated) was read as HT1080-NT tox inactive, DT40 TDP1 no CPT inactive, KB-3-1 cytotox inactive, DT40 TDP1 CPT inactive, HT1080 IDH1KD tx inactive and KB-V1 cytotox inactive.
For CCc1ccc(-c2csc(NC(=O)C3CC(=O)N(c4ccc5c(c4)OCCO5)C3)n2)cc1 (configuration not stated) the results were HT1080-NT tox inconclusive, DT40 TDP1 no CPT 16µM, KB-3-1 cytotox inconclusive, DT40 TDP1 CPT 16µM, HT1080 IDH1KD tx inconclusive and KB-V1 cytotox inactive.
Screening CSc1nnc(C)c(/C=C/Nc2ccc(C)cc2)n1 returned HT1080-NT tox inactive, DT40 TDP1 no CPT 18.4µM, KB-3-1 cytotox inactive, DT40 TDP1 CPT inactive, HT1080 IDH1KD tx inconclusive and KB-V1 cytotox inconclusive.
Screening Cc1ccc2nc(SCC(=O)Nc3cccc([N+](=O)[O-])c3)[nH]c2c1 returned HT1080-NT tox inactive, DT40 TDP1 no CPT inactive, KB-3-1 cytotox inactive, DT40 TDP1 CPT inactive, HT1080 IDH1KD tx inconclusive and KB-V1 cytotox 15µM.
